How the values were obtained:
[1] = target: T1, Aurora kinase A (Homo sapiens) (UniProt O14965); conditions: at 1 µM;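 further: values are mean percent inhibition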
T1 sequence (whole entry): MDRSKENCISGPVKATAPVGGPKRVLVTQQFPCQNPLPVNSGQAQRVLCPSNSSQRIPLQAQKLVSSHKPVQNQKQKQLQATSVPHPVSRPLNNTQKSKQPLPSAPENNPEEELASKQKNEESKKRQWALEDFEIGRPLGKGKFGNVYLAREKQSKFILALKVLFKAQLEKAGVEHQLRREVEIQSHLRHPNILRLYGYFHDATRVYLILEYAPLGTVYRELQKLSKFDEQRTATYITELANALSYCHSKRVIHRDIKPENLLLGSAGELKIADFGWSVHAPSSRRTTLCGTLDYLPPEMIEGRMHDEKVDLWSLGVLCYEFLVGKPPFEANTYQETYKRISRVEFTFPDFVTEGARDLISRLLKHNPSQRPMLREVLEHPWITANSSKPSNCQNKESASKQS

[2] = target: Aurora kinase B (Homo sapiens) (UniProt Q96GD4); conditions: at 0.1 µM
Sequence of Aurora kinase B (Homo sapiens) (Q96GD4 whole entry): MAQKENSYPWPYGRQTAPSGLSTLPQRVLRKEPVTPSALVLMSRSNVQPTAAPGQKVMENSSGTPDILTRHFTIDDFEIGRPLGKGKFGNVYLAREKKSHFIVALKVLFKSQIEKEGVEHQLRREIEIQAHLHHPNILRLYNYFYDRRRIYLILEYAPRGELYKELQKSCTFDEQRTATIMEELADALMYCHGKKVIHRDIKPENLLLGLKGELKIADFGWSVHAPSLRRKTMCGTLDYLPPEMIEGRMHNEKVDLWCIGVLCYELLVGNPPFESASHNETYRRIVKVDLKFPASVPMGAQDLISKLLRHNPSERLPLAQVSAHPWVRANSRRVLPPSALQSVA

[3] = target: Aurora kinase B (Homo sapiens) (UniProt Q96GD4); conditions: at 1 µM
[4] = target: T2, Aurora kinase C (Homo sapiens) (UniProt Q9UQB9); conditions: at 0.1 µM
T2 sequence (whole entry): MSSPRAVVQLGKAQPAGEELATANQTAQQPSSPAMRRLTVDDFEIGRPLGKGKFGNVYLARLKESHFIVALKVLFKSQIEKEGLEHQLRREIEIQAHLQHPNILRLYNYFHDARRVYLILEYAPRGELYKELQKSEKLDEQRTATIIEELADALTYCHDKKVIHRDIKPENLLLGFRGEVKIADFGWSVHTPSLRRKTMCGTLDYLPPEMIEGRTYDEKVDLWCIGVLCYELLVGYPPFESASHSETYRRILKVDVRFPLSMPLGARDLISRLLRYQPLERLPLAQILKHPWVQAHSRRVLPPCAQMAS

[5] = target: T2, Aurora kinase C (Homo sapiens); conditions: at 1 µM
[6] = target: Serine/threonine-protein kinase 10 (Homo sapiens) (UniProt O94804); conditions: at 0.1 µM
Sequence of Serine/threonine-protein kinase 10 (Homo sapiens) (O94804 whole entry, looked up): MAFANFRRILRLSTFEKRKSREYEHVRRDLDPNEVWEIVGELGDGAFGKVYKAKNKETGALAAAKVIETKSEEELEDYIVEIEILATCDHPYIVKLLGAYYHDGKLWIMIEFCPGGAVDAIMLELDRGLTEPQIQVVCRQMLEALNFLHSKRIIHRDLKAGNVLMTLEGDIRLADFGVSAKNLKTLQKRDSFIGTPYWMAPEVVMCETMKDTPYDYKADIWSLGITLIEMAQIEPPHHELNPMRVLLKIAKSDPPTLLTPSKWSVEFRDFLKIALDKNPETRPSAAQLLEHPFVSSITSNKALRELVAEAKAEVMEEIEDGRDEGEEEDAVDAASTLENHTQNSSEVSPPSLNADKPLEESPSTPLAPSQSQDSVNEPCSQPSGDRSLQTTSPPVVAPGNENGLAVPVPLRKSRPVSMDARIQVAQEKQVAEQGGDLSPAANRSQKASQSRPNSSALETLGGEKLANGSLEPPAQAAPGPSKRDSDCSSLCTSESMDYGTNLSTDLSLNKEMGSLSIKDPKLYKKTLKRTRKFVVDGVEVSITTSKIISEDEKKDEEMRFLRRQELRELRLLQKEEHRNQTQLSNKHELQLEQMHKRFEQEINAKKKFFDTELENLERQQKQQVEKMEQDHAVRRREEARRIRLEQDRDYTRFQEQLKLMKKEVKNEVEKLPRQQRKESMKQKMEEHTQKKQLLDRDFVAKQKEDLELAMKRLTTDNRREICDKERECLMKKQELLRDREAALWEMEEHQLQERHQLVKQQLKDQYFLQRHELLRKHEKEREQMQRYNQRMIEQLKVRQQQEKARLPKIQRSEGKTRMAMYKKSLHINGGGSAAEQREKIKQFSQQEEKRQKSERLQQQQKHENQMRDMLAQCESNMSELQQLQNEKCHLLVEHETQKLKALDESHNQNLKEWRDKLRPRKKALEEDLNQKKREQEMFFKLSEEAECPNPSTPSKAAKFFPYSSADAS

[7] = target: Serine/threonine-protein kinase 10 (Homo sapiens) (UniProt O94804); conditions: at 1 µM
[8] = target: T3, Mitogen-activated protein kinase kinase kinase kinase 2 (Homo sapiens) (UniProt Q12851); conditions: at 0.1 µM
T3 sequence (whole entry): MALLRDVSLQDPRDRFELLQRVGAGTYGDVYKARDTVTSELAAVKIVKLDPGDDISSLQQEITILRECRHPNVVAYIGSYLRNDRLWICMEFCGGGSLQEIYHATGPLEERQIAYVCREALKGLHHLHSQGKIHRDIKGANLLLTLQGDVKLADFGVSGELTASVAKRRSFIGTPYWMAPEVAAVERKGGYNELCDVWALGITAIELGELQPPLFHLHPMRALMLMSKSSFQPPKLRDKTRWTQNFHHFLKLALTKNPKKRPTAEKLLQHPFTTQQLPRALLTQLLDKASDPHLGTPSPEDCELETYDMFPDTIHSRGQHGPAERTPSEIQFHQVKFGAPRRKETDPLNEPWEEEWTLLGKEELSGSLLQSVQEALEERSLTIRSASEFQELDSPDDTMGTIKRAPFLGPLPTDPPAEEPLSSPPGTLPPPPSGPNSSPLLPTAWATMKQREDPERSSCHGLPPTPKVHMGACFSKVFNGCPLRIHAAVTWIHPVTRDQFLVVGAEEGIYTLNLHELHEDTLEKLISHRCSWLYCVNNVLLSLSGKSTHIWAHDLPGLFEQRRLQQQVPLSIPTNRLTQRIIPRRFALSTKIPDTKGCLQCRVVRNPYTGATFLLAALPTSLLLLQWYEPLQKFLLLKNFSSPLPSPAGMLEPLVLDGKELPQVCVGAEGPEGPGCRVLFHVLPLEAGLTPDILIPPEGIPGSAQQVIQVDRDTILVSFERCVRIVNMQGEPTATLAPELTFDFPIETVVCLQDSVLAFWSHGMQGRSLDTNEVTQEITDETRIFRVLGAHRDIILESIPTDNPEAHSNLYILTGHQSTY

[9] = target: T3, Mitogen-activated protein kinase kinase kinase kinase 2 (Homo sapiens); conditions: at 1 µM
[10] = target: Mitogen-activated protein kinase kinase kinase kinase 4 (Homo sapiens) (UniProt O95819); conditions: at 0.1 µM
Sequence of Mitogen-activated protein kinase kinase kinase kinase 4 (Homo sapiens) (O95819 2-1239 limits assumed): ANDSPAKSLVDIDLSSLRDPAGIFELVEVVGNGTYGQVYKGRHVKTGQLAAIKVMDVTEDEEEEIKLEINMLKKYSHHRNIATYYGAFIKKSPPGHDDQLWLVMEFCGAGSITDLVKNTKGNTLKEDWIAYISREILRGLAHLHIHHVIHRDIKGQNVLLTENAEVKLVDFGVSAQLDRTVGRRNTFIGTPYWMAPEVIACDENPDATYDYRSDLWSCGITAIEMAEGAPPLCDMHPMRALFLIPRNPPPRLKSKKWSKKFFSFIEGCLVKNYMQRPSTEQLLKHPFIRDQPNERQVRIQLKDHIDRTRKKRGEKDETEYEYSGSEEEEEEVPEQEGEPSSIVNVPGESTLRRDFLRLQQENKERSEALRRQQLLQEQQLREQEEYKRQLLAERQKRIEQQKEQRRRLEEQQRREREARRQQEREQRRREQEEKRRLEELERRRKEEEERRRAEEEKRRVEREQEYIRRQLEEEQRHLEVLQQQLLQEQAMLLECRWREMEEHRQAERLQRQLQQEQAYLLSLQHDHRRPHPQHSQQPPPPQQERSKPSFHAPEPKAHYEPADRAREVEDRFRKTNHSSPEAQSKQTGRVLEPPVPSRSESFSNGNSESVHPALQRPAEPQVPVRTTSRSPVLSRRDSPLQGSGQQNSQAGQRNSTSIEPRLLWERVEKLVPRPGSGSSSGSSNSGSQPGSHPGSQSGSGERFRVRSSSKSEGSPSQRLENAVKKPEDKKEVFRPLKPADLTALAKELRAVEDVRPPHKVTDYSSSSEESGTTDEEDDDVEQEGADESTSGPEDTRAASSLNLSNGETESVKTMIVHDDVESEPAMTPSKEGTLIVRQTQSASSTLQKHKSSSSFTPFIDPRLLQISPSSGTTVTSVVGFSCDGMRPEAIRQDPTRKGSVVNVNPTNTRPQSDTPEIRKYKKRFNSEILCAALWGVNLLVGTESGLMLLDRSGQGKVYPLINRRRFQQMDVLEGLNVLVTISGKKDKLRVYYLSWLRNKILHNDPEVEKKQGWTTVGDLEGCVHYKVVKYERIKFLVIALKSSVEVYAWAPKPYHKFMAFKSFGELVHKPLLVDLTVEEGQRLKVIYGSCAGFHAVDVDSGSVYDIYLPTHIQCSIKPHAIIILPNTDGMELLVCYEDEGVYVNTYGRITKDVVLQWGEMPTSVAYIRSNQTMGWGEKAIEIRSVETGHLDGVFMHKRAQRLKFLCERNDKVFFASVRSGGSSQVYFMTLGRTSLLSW

[11] = target: Mitogen-activated protein kinase kinase kinase kinase 4 (Homo sapiens) (UniProt O95819); conditions: at 1 µM
[12] = target: Dual specificity mitogen-activated protein kinase kinase 1 (Homo sapiens) (UniProt Q02750); conditions: at 0.1 µM
Sequence of Dual specificity mitogen-activated protein kinase kinase 1 (Homo sapiens) (Q02750 whole entry): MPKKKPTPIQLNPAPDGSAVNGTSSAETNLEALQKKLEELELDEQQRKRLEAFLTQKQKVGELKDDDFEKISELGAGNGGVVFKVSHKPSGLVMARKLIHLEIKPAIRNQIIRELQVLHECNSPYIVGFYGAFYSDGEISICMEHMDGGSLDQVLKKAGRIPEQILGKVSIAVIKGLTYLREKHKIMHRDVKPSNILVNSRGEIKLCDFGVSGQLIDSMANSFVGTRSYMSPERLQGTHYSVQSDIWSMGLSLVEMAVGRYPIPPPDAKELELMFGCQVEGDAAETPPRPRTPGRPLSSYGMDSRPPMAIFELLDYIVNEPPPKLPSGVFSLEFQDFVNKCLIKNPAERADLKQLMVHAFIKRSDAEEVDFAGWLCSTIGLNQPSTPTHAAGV

[13] = target: Dual specificity mitogen-activated protein kinase kinase 1 (Homo sapiens) (UniProt Q02750); conditions: at 1 µM
[14] = target: Misshapen-like kinase 1 (Homo sapiens) (UniProt Q8N4C8); conditions: at 0.1 µM
Sequence of Misshapen-like kinase 1 (Homo sapiens) (Q8N4C8 whole entry, looked up): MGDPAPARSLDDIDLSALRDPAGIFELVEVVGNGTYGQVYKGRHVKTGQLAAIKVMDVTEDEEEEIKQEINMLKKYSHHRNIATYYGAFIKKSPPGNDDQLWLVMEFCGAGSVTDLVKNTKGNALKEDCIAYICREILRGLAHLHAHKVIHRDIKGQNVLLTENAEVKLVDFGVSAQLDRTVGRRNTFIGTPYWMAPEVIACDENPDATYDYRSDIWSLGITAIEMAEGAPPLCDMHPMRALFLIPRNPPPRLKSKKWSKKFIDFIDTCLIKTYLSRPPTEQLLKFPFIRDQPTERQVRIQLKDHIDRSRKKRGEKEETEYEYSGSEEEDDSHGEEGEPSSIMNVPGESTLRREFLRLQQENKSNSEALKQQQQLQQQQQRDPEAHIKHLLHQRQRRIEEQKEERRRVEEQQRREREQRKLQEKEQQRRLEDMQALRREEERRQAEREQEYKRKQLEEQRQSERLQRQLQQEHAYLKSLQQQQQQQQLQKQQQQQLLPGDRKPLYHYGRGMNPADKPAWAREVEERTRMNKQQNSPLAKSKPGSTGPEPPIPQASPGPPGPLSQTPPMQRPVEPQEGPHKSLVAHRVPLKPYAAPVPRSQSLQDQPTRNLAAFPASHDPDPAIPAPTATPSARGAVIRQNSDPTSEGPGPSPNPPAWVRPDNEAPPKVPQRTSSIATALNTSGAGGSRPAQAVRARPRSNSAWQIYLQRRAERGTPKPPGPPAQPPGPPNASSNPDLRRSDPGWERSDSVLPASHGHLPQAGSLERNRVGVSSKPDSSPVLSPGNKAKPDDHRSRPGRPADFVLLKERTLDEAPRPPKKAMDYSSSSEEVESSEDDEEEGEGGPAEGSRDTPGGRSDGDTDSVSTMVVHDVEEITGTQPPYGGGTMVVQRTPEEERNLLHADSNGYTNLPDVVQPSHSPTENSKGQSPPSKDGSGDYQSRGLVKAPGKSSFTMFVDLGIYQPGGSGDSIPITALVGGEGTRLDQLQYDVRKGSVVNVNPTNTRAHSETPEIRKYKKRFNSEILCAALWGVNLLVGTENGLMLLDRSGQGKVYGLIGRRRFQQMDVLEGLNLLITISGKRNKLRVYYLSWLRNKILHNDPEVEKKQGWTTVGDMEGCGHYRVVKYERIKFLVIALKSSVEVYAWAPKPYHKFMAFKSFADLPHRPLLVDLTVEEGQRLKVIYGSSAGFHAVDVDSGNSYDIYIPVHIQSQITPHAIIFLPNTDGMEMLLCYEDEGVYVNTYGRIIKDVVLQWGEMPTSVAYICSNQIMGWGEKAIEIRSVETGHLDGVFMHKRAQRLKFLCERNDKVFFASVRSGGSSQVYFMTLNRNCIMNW

[15] = target: Misshapen-like kinase 1 (Homo sapiens) (UniProt Q8N4C8); conditions: at 1 µM
[16] = target: T4, Serine/threonine-protein kinase 4 (Homo sapiens) (UniProt Q13043); conditions: at 0.1 µM
T4 sequence (whole entry): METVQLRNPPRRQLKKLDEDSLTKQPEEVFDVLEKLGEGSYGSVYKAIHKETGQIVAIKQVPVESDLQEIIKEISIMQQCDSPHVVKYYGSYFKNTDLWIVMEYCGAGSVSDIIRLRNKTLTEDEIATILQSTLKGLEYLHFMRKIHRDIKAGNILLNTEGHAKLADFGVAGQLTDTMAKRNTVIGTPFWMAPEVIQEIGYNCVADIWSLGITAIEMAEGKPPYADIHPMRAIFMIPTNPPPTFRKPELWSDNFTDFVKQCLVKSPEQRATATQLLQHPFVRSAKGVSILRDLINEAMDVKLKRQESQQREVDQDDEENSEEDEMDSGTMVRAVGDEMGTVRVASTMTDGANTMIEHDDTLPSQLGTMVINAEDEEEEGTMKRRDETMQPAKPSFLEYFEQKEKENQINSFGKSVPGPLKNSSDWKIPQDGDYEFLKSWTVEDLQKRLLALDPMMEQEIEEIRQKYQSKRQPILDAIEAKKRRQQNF

[17] = target: T4, Serine/threonine-protein kinase 4 (Homo sapiens); conditions: at 1 µM
[18] = target: T5, Serine/threonine-protein kinase 3 (Homo sapiens) (UniProt Q13188); conditions: at 0.1 µM
T5 sequence (whole entry): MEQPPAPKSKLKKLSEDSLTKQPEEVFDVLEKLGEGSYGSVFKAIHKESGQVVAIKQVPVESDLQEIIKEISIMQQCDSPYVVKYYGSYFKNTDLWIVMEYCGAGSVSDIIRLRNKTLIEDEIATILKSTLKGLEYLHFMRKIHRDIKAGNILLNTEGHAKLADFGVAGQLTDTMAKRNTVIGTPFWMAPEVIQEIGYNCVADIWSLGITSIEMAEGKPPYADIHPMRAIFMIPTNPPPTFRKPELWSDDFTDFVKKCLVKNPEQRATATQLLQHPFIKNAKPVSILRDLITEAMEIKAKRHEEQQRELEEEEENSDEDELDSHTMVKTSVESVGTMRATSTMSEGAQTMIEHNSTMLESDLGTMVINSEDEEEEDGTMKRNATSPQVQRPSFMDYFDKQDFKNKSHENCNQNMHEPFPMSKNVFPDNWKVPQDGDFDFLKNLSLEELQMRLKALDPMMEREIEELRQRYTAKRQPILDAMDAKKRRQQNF

[19] = target: T5, Serine/threonine-protein kinase 3 (Homo sapiens); conditions: at 1 µM
[20] = target: Serine/threonine-protein kinase 26 (Homo sapiens) (UniProt Q9P289); conditions: at 0.1 µM
Sequence of Serine/threonine-protein kinase 26 (Homo sapiens) (Q9P289 2-416 limits assumed): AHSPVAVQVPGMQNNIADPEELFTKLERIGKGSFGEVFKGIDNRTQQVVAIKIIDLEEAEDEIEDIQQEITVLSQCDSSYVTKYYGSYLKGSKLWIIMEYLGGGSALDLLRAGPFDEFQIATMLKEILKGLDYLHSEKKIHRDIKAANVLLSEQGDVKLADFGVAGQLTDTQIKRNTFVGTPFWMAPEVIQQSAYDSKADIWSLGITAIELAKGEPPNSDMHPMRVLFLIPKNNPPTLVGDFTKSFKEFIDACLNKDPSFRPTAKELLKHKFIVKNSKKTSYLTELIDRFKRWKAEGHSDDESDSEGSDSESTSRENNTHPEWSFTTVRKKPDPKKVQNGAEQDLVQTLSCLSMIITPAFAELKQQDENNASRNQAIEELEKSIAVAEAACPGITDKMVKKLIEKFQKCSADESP

Row | SMILES | inhibition [1] [%] | inhibition [2] [%] | inhibition [3] [%] | inhibition [4] [%] | inhibition [5] [%] | inhibition [6] [%] | inhibition [7] [%] | inhibition [8] [%] | inhibition [9] [%] | inhibition [10] [%] | inhibition [11] [%] | inhibition [12] [%] | inhibition [13] [%] | inhibition [14] [%] | inhibition [15] [%] | inhibition [16] [%] | inhibition [17] [%] | inhibition [18] [%] | inhibition [19] [%] | inhibition [20] [%]
1 | Nc1nc(-c2ccc3c(c2)C(=Cc2cc(Br)c(O)c(Br)c2)C(=O)N3)cs1 | 29.2 | 1.57 | 6.47 | -0.77 | 9.45 | 2.74 | 6.29 | 1.39 | 5.61 | 24.6 | 75.3 | -1.03 | -1.25 | 10.2 | 56.9 | -2.22 | 9.55 | -2.3 | 12.2 | 0.73
2 | CCn1c(-c2nonc2N)nc2c(C#CC(C)(C)O)nc(CN3CCCC3)cc21 | 3.35 | 0.07 | 4.15 | 0.15 | 23.3 | -1.82 | 1.24 | 1.94 | 1.87 | 1.68 | 1.37 | 0.73 | -0.46 | 2.4 | 0.35 | -1.15 | 0.25 | -2.44 | -2.27 | -0.36
3 | COc1ccc(-c2coc3ncnc(N)c23)cc1 | 7.06 | 3.4 | 8.81 | 1.56 | 15.3 | 3.11 | 8.06 | 1.83 | 6.08 | 4.43 | 10.2 | 5.34 | 5.29 | 12.5 | 8.75 | 7.11 | 8.23 | 6.08 | 6.94 | -0.2
4 | Cn1cc(C=C2C(=O)Nc3cccnc32)c2ccccc21 | 57 | 7.66 | 55.1 | 5.21 | 62.6 | 3.81 | 12 | 2.96 | 17.9 | 6.66 | 29 | 2.69 | 7.29 | 7.13 | 23.6 | 13.7 | 47.9 | 10.5 | 33.8 | 1.41
5 | COc1ccc(-c2ccncc2)cc1C(N)=O | 4.17 | 5.11 | 7.24 | 1.6 | 5.22 | 8.76 | 12.9 | 0.72 | 3.34 | 4.28 | 11.4 | 4.89 | 4.05 | 6.61 | 8.92 | 3.27 | 7.82 | 4.87 | 6.68 | -1.91
6 | COc1cc2ncn(-c3cc(OCc4ccccc4C(F)(F)F)c(C(N)=O)s3)c2cc1OC | 13.7 | 3.06 | 26.6 | 4.2 | 35.9 | 76 | 88.3 | 4.53 | 18.1 | 5.97 | 30.1 | 2.39 | 2.9 | 7.46 | 25.5 | 14.3 | 55.5 | 15.2 | 52.8 | -4.21
7 | CC1=C(C(=O)Nc2ccc3[nH]ncc3c2)C(c2ccc3ccccc3c2)CC(=O)N1 (stereo not given) | 70.6 | 4.02 | 22 | 3.09 | 32.8 | 2.65 | 2.84 | 1.47 | 3.14 | 2.51 | 3.73 | 8.09 | 44.4 | 4.56 | 3.98 | 3.56 | 12.2 | 3.29 | 9.79 | -0.11
8 | Nc1ncnc2occ(-c3ccc(NC(=O)Nc4cc(C(F)(F)F)cc(C(F)(F)F)c4)cc3)c12 | 46 | 10.6 | 44.5 | 1.5 | 79.7 | 9.76 | 29 | 15.7 | 48.9 | 2.54 | 5.19 | 0.93 | 3.12 | 5.87 | -1.47 | 3.59 | 6.92 | 4.8 | 5.55 | -0.71
9 | O=C1NC(=O)C(N2CCc3ccccc32)=C1c1ccc(Cl)cc1 | 15.5 | 5.02 | 13.8 | 3.07 | 15.9 | 7.48 | 8.68 | 1.87 | 6.3 | 4.26 | 9.97 | 5.02 | 5.22 | 5.14 | 10.3 | 6.36 | 7.67 | 6.26 | 7.91 | -1.31
10 | CCn1c(-c2nonc2N)nc2ccncc21 | 6.98 | 0.79 | 3.04 | 0.9 | 6.04 | 2.02 | 4.14 | 1.41 | 3.01 | 2.18 | 3.87 | 2.48 | 1.41 | 3.12 | 3.29 | 2.91 | 1.83 | 3.05 | 1.74 | 1.67
11 | O=C(Nc1n[nH]c2nc(-c3ccco3)c(Br)cc12)C1CC1 | 45.6 | 5.16 | 14.5 | 2.71 | 29.4 | 6.48 | 11.3 | -0.14 | 2.51 | 4.76 | 8.55 | 3.9 | 3.63 | 5.14 | 8.29 | 5.17 | 4 | 6.08 | 5.58 | -1.82
12 | CCCN1CCC=C(c2ccc(Nc3nc(Nc4ccccc4C(N)=O)c4cc[nH]c4n3)c(C)c2)C1 | 32.6 | 5.03 | 12.8 | 1.85 | 13.7 | 8.52 | 14.9 | 6.05 | 35.5 | 19.2 | 65.3 | 7.02 | 28.7 | 14.8 | 55.2 | 9.53 | 42.5 | 5.37 | 21.2 | -2.63
13 | CN1CCC(C(=O)Nc2n[nH]c3nnc(-c4ccccc4)cc23)CC1 | 8.78 | 3.81 | 9.47 | 4.39 | -2.07 | 8.49 | 9.99 | 0.73 | 3.35 | 6.6 | 14.1 | 6.89 | 5.56 | 6.64 | 14.6 | 4.72 | 13 | 5.88 | 9.3 | -0.64
